Out of some 2,100 compounds screened, about 320 (15%) were called active. Roughly 52% stayed inconclusive and do not appear here. Calls follow the shape of the dose curve; as a rule, active = well fitted cell-killing curve with a large enough effect; inconclusive = small, poorly fitted or top-dose-only effect, or effect the other way; inactive = flat fitted curve, though single readings scatter. Some of the results follow. Entries that show only a call come without a potency.
assay: Viability Counterscreen for CMV-Luciferase Assay of Inhibitors of ATXN expression; settings: HEK-293 CMV-luciferase cells viability, protease fluorescence, 24 h; also: nearly all actives have a fitted effect of over 55% in size
How it was run: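 Fluorescence from cleaved Gly-Phe-AFC (25 uM final, 30 min, ex 405/em 540 nm) reported viability, and the luciferase signal of the same CMV-reporter HEK-293 wells was read 5 min after SteadyGlo addition. Dosing lasted 24 hr.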
Potency is read from the fitted curve at half-maximal effect.

Row | SMILES | Potency
1 | CCN1C(=O)C(CC(=O)Nc2ccc(OC)cc2)N(CCc2ccc(F)cc2)C1=S (configuration not stated) | inactive
2 | O=C(CC1NCCc2ccccc21)Nc1ccc(Cl)cc1 (configuration not stated) | inactive
3 | Cn1c(=O)c2cc(NC(=O)Nc3cccnc3)ccc2n1Cc1ccc(Cl)cc1 | inactive
4 | O=C(N/N=C/c1ccc(O)cc1O)/C(=C/c1ccccc1)CCO | inactive
5 | O=C(CCc1ccccc1)N/N=C/c1cc(Br)ccc1O | inactive
6 | CCc1ccc(OCC(=O)N/N=C(\C)c2ccc(O)cc2O)cc1 | inactive
7 | COc1ccc(OCCNC(=O)C2(C)CCN2Cc2ccc3ccccc3c2)cc1 (configuration not stated) | inactive
8 | O=C(N/N=C\c1c(O)ccc2ccccc12)c1ccc(Cn2cccn2)o1 | inactive
9 | COc1ccc(-c2c[n+]3c4n2CCCCC4=C(c2ccc(Br)cc2)C3)cc1 | inactive
10 | CN1C/C(=C/c2cccnc2)C(=O)/C(=C/c2cccnc2)C1 | inactive
11 | Cc1ccc(C(=O)N(C)CC(=O)Nc2ccc(Cl)c(C(F)(F)F)c2)cc1S(=O)(=O)N1CCCCC1 | 20 µM (active)
12 | COc1ccc(-c2c[n+]3c(n2-c2ccc(C)cc2)CCCCC3)cc1 | 12.6 µM (active)
13 | Cc1cccc(OCCCC(=O)Nc2nccs2)c1 | inactive
14 | Cc1cccc2c1-c1sc(C(=O)Nc3ccccc3N3CCN(C)CC3)cc1CO2 | 22.4 µM (active)
15 | Cc1nc(N=C(N)N)nc2c(C)cccc12 | 8.91 µM (active)
16 | N#Cc1c(Oc2ccc3ccccc3c2)sc(C(=O)c2ccccc2)c1N | inactive
17 | COc1ccc(CC(N)c2csc(Nc3ccc(C(=O)c4ccccc4)cc3)n2)cc1 (configuration not stated) | inactive
18 | CN(C)CCCN(C(=O)c1ccc(S(=O)(=O)N(C)Cc2ccccc2)cc1)c1nc2cc3c(cc2s1)OCO3 | 22.4 µM (active)
19 | CCCOCc1ccc(O)c2ncccc12 | inactive
20 | Cc1cccc(OCCn2cc(/C=N/NC(=O)c3ccncc3)c3ccccc32)c1 | inactive
21 | O=C(Cn1cnc([N+](=O)[O-])c1)Nc1cc(Oc2ccc(Cl)cc2Cl)cc([N+](=O)[O-])c1 | inactive
22 | Cc1ccc(OCC(O)Cn2c(=N)n(CCN3CCCCC3)c3ccccc32)cc1 (configuration not stated) | inactive
23 | CN(C)CCNC(=O)c1cccc(-c2cnc3c(NC=O)cc(/C=C/c4ccccc4)cn23)c1 | 28.2 µM (active)
24 | COc1ccc(C)cc1NC(=O)CSc1ccc(-c2ccccn2)nn1 | 12.6 µM (active)
25 | O=C(O)CSc1cc(NS(=O)(=O)c2cccc([N+](=O)[O-])c2)c2ccccc2c1O | inactive
26 | COC(=O)c1ccc(C(=O)Nc2cc(Cl)ccc2Cl)cc1NC(=O)c1ccc(N(C)C)cc1 | inactive
27 | COc1ccc(CNC(=O)c2ccc(-c3cccnc3)c3ccoc23)cc1OC | inactive

From PubChem BioAssay AID1745849 (National Center for Advancing Translational Sciences (NCATS), 2022)
